These results are taken from PubChem BioAssay.

Calls of active or inactive are those of the source.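 How the source made its calls: active means GFP response below 50% of the DMSO control; inconclusive means fewer than 70 events counted for a yeast strain; inactive means the rest.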

This assay is described as follows: hit retest on RPL19A-GFP reporter strain – cell-based, S. cerevisiae, flow cytometry, cherry picks, mother/daughter gates, confirmation (AID 2270). The following applies: 3 h, at 10 µM, hits give low values, 100 = same GFP as DMSO wells.
Turning to `Cc1cccn2c(=O)c(/C=C(\C#N)C(N)=O)c(N3CCN(Cc4ccc5c(c4)OCO5)CC3)nc12`, the GFP response vs DMSO was 101% (inactive).

`O=S(=O)(CCN(CCS(=O)(=O)C(F)(F)F)CC1CCCO1)C(F)(F)F` (stereo unspecified): the GFP response vs DMSO was 92.9% (inactive).

Take `COc1cc(NC(=O)C(C)C)ccc1NC(=O)c1cc2ccccc2o1`: the GFP response vs DMSO is 102% (inactive).

Take `COc1cc(/C=C2/N=C(c3ccccc3)OC2=O)c(F)cc1OCc1ccccc1`: the GFP response vs DMSO is 99.1% (inactive).

Regarding `Cc1cccc(C)c1OCCOC(=O)c1n[nH]c2ccccc12`, the GFP response vs DMSO is 98.8% (inactive).

Regarding `Cc1ccc(/C=N\NC(=O)c2cc(OCC(F)(F)F)ccc2OCC(F)(F)F)cc1`, the GFP response vs DMSO is 100% (inactive).

For `CCOCCCNC(=O)/C(C#N)=C/c1ccc([N+](=O)[O-])o1`, the GFP response vs DMSO is 118% (inactive).

Consider `O=c1[nH]c(CN2CCCCC2)nc2c1C1(CCCCC1)Cc1ccccc1-2`, for which the GFP response vs DMSO is 100% (inactive).

Turning to `CSC1=NC(=O)/C(=C/c2ccc(SC)cc2)S1`, the GFP response vs DMSO is 95.1% (inactive).

For the compound `COC(=O)Nc1c(-c2ccccc2)nc2ccccn12`, the GFP response vs DMSO is 99.4% (inactive).

Take `CCCc1[nH]nc2c1C(c1ccc(O)c(OC)c1)C(C#N)=C(N)O2` (stereo unspecified): the GFP response vs DMSO is 103% (inactive).

Take `CCc1ccc2c(c1)/C(=C/C(=O)c1cccs1)C(=O)N2`: the GFP response vs DMSO is 94.9% (inactive).

For `CCN(C(=O)c1ccccc1Cl)c1ccccc1`, the GFP response vs DMSO is 98.5% (inactive).

On to `COCCNc1c(-c2ccc(O)cc2)nc2ccc(Cl)cn12`, for which the GFP response vs DMSO was 97.6% (inactive).

With `CC(C)(C)c1ccc(C(=O)N/N=C/c2cccc(Cl)c2)cc1`, the GFP response vs DMSO was 96% (inactive).

For the compound `O=C(COC(=O)C1CCN(c2ccc(C(F)(F)F)cn2)CC1)Nc1cccc(F)c1`, the GFP response vs DMSO was 95% (inactive).
